Screening results from PubChem BioAssay.
GLP1R cytotox – cytotoxic in the GLP-1 receptor inverse agonist counter-screen | HEK293 cAMP-luciferase reporter cells, luminescence, 24 h | Potency, µM (doses to about 38.3 µM), usual class: inhibitors | 410,000 tested, 0.13% active | AID 624418;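 also: loss of luciferase light is scored as toxicity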
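A 23 nL compound transfer followed 12 hours of cell culture at 37 deg C; exposure then lasted 24 hr. Luciferase assay detection reagent was dispensed and plates read for luminescence after a 12 min room-temperature wait.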
GLP-1R inv ag – inverse agonists of human GLP-1 receptor. Potency, µM (series often up to 38.3 µM), usual class: inhibitors. 410,000 tested, 1.6% active. P43220. HEK293 GLP-1R CRE-luciferase, luminescence, 24 h; GLP-1R form is constitutively active; also: nearly all actives have a fitted effect of over 55% in size
Target sequence (P43220 whole entry, looked up): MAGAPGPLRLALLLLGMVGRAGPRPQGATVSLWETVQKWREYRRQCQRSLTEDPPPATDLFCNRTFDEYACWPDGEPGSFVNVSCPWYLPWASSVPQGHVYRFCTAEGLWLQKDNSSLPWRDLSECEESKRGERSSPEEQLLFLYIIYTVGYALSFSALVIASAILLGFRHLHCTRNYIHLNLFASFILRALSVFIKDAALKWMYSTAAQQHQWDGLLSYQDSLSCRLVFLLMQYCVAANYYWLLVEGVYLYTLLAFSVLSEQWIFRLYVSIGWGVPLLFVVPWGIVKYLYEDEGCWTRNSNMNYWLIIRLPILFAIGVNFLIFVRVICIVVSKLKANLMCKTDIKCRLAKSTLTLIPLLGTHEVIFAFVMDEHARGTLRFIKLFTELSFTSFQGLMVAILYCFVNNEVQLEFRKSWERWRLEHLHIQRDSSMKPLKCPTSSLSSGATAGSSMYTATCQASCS
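Cells are plated, allowed 12 hours at 37 deg C, then treated with compounds for 24 hr before luciferase detection reagent is added and luminescence is read after 12 min at room temperature. The HEK293 line carries constitutively active GLP-1R with a cAMP-responsive reporter.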
GLP-1R agonist – activates the human GLP-1 receptor. P43220. HEK293 GLP-1R CRE-luciferase, luminescence, 4-6 h; cells express a hypersensitive GLP-1R form. Potency, µM (titrated, usually from 45.6 µM), actives largely listed as activators. 380,000 tested, 0.007% active. AID 624172
Of the large screens only hits and unclear results are named; the others gave an inactive call; ! = repeats disagree. The list is not random: actives were taken first. Their share in the collection is about 1.7%. Calls follow the shape of the dose curve; as a rule, active = well fitted curve in the direction sought with a large enough effect; inconclusive = small, poorly fitted or top-dose-only effect, or another doubt; inactive = no such curve, though single readings can be large; an effect the other way counts as inactive or inconclusive.

O=C(CSc1nc2c([nH]c3ccccc32)c(=O)n1-c1ccccc1F)Nc1cccc(C(F)(F)F)c1	GLP-1R inv ag 11µM
CCn1cc(C(=O)O)c(=O)c2cnc(N3CCN(C(=S)NC(=O)c4ccc(Cl)cc4)CC3)nc21	none
COc1ccc(CN2C(=O)C(C)N(C(=O)c3c(F)cccc3F)c3ccccc32)cc1 (stereo not drawn)	GLP-1R inv ag inconclusive
CC[C@H]1OC(=O)[C@H](C)[C@@H](O[C@H]2C[C@@](C)(OC)[C@@H](O)[C@H](C)O2)[C@H](C)[C@@H](O[C@@H]2O[C@H](C)C[C@H](N(C)C)[C@H]2O)[C@](C)(O)C[C@H](C)C(=NOCOCCOC)[C@H](C)[C@@H](O)[C@]1(C)O	none (no result: GLP1R cytotox, GLP-1R inv ag)
CCN1CCN(c2ccc(N3CCN(S(=O)(=O)c4ccc(C)c([N+](=O)[O-])c4)CC3)nn2)CC1	GLP-1R inv ag 1.6µM
COc1ccc(C(=O)N/N=C/c2ccccc2OC(=O)c2ccccc2)cc1	GLP-1R inv ag 10µM, GLP-1R agonist inconclusive
Cc1c(C(=O)NCC2CCCO2)oc2ccc(S(=O)(=O)N3CC(C)CC(C)C3)cc12 (stereo not drawn)	GLP-1R inv ag inconclusive
O=S1(=O)CC(N2CCC(Cc3ccccc3)CC2)CN1C1CCCCC1 (stereo not drawn)	GLP-1R inv ag inconclusive
CC(C)(C)c1ccc(C(=O)NCC(c2cccs2)S(=O)(=O)c2ccc(F)cc2)cc1 (stereo not drawn)	GLP-1R inv ag 4.47µM (no result: GLP-1R agonist)
O=C(Nc1cccc(Cl)c1)OCCOc1ccccc1	GLP-1R inv ag inconclusive
CSc1ccc(Cn2c(C)c(C(=O)NCc3cccc(C(F)(F)F)c3)sc2=O)cc1	GLP-1R inv ag inconclusive
O=C(NC1CC1)c1cc(F)c(F)cc1Cl	none
CCOc1cc(CNCCO)cc(Br)c1OCc1ccccc1	GLP-1R inv ag 6.3µM
O=C(O)c1ccc(C[n+]2c(-c3ccccc3)csc2Nc2ccccc2)cc1	none
CCN1CCN(C(=O)/C(=C/c2ccco2)NC(=O)c2ccccc2)CC1	none
Cc1oc2ncnc(N3CCOCC3)c2c1C(=O)N1CCN(c2cccc(C(F)(F)F)c2)CC1	none (no result: GLP-1R agonist)
CC#CC[N+](C)(C)CCCCCCCCCC	GLP-1R inv ag inconclusive
Cc1cc(F)ccc1S(=O)(=O)Nc1ccccc1C(=O)NC1CCN(Cc2ccccc2)CC1	GLP-1R inv ag inconclusive
COc1nc(-c2ccccc2)nc(C)c1CC(=O)O	none
CC(C)OCCCNc1nc(-c2ccccc2)nc2ccccc12	GLP-1R inv ag inconclusive
Cc1cccc(C)c1NC(=S)N(CCN1CCCCCC1)Cc1ccco1	GLP-1R inv ag 10µM
Cc1cc(C)c(C#N)c(SCC(=O)Nc2nonc2N)n1	none
Cc1ccccc1OCCOCCN1CCCCCC1	GLP-1R inv ag inconclusive
COc1ccc(Cl)cc1NC(=O)CCCN1C(=O)C(c2ccccc2)Oc2cccnc21 (stereo not drawn)	none
O=C(Nc1ccc2c(c1)OCCO2)C1c2ccccc2OCC(=O)N1Cc1ccco1 (stereo not drawn)	none
O=C(N/N=C/c1ccco1)C1CC1c1ccccc1 (stereo not drawn)	none
Cc1ccc(-n2nnnc2SCC(=O)Nc2ccc(N3CCN(C)CC3)cc2)c(C)c1	GLP-1R inv ag 3.5µM
N[C@@H](C(=O)N[C@H]1C(=O)N2C(C(=O)O)=C(Cl)CC[C@H]12)c1ccccc1	none (no result: GLP1R cytotox, GLP-1R inv ag)
CC(C)c1ccc(NC(=O)N2CCN(S(=O)(=O)c3ccccc3)CC2)cc1	GLP-1R inv ag 5.6µM
CCCSc1ncc(Cl)c(C(=O)N(Cc2ccc(Cl)cc2)Cc2ccco2)n1	none (no result: GLP-1R agonist)
Cc1coc(=N)n1CC(=O)c1ccc(Cl)cc1	none
Cc1ccc(NC(=O)N2CCN(c3ccc(Cl)c(Cl)c3)CC2)cc1	GLP-1R inv ag inconclusive (no result: GLP-1R agonist)
COc1cc(C2C(C#N)=C(N)N(Nc3ccccc3)C3=C2C(=O)CC(C)(C)C3)ccc1OCc1cccc(F)c1 (stereo not drawn)	GLP-1R inv ag 5.6µM
CCN1C(=O)[C@H]2[C@@H](c3ccc(OC)cc3)N[C@]3(CCCN(Cc4ccc(Br)cc4)C3=O)[C@H]2C1=O	none
Cc1ccc(C23CC4CC(CC(C(=O)N5CCN(C)CC5)(C4)C2)C3)cc1	GLP-1R inv ag 8.91µM
N#Cc1ccc(OCC(O)CN2CCN(C(c3ccccc3)c3ccccc3)CC2)cc1 (stereo not drawn)	GLP-1R inv ag 7.1µM
CCN(C(=O)COC(=O)c1ccc([N+](=O)[O-])o1)C1CCCCC1	none
Oc1cccc(/C=N/NC(=S)NCCN2CCOCC2)c1O	none
CCOC(=O)c1cc2c(=O)n3ccccc3nc2n(C)c1=NC(=O)c1c(-c2ccccc2Cl)noc1C	none (no result: GLP-1R agonist)
COc1ccc2sc(N(CCCN(C)C)C(=O)c3nc4ccccc4s3)nc2c1	none
Cc1cccc(OCC(=O)NC2CCCc3ccccc32)c1C (stereo not drawn)	GLP-1R inv ag 2µM
CC(C)c1ccc(NC(=O)C(c2ccccc2)N2CCN(C(=O)c3ccco3)CC2)cc1 (stereo not drawn)	GLP-1R inv ag inconclusive
O=C1C(=O)N(c2ccccn2)C(c2cccc(F)c2)/C1=C(/O)c1ccccc1 (stereo not drawn)	none
O=C(/C=C\Nc1ccc2c(c1)OCO2)c1cccs1	GLP-1R inv ag 2.2µM
COc1ccc(N2CCN(S(=O)(=O)CC34CCC(CC3=O)C4(C)C)CC2)cc1 (stereo not drawn)	GLP-1R inv ag inconclusive
Cc1ccc2cccc(Oc3ncnc4scc(-c5ccccc5)c34)c2n1	GLP-1R inv ag inconclusive
CCc1ccccc1N(CC)C(=O)c1cc2c(s1)-c1ccccc1SC2	GLP-1R inv ag inconclusive (no result: GLP-1R agonist)
Cc1nnc(SCC(=O)Nc2ccc(S(=O)(=O)N3CCCC3)cc2)n1N	none
O=C1N[C@@H](Cc2c[nH]c3ccccc23)COC(=O)[C@@H](Cc2ccc(F)cc2)C/C=C\C[C@H]1CC(=O)N(CCO)Cc1ccccc1	GLP1R cytotox inconclusive, GLP-1R inv ag 8.91µM
CC(=O)Oc1ccc2c(C)c(CC(=O)N3CCN(C(=O)C4COc5ccccc5O4)CC3)c(=O)oc2c1C (stereo not drawn)	none
COC(=O)[C@]1(Cc2ccccc2)N[C@H](CN(C)C(C)=O)[C@@H]2C(=O)N(Cc3ccccc3)C(=O)[C@@H]21	none
CC(=O)NC(c1cccc(F)c1)c1nc(-c2cccs2)cs1 (stereo not drawn)	none
OC[C@@H]1CCCN1Cc1cn(-c2ccccc2)nc1-c1ccc2c(c1)OCO2	GLP-1R inv ag inconclusive
C=CCn1c(NCc2cc(Cl)ccc2O)nc2ccccc21	GLP-1R inv ag 11µM
CC(=O)c1cccc(S(=O)(=O)NC2CCSc3ccccc32)c1 (stereo not drawn)	none
Cc1cc(Cl)ccc1OC(C)C(=O)N1CCCN(C(=O)C(C)Oc2ccc(Cl)cc2C)CC1 (stereo not drawn)	GLP1R cytotox inconclusive, GLP-1R inv ag 5.01µM
CSc1cccc(NC(=S)N(CCC(C)C)C2CCN(C(C)C)CC2)c1	GLP1R cytotox inconclusive, GLP-1R inv ag 8.91µM
c1cncc(-c2nc(NCCCN3CCOCC3)c3c4c(sc3n2)CCC4)c1	GLP-1R inv ag 11µM
CCC(NC(=O)CNC(=O)c1ccc2c(c1)OCO2)c1ccc(Br)cc1 (stereo not drawn)	GLP-1R inv ag 12.6µM
CN(C(=O)Cn1nnc(-c2ccc(S(C)(=O)=O)cc2)n1)c1ccccc1	none
COc1ccc(C)cc1NC(=O)Cn1c(=O)nc(-c2ccccc2F)c2cc(Cl)ccc21	none (no result: GLP-1R agonist)
O=C(O)c1ccc(N/N=C/c2c[nH]c3ccccc23)cc1	GLP-1R inv ag 5.62µM
